From PubChem BioAssay AID743360 (Molecular Libraries Program, Specialized Chemistry Center, …, 2014)
A number with no mark means an inactive call. Active and inactive are the calls of the source.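 How the source made its calls: active means calcium retention capacity relative to untreated control above about 1.1 ratio (limit read from the data); inactive means the rest.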

Test: mtPTP inhibition via calcium retention, dose response, biochemical, dry powder samples, uHTS hits, Calcium Green-5N (AID 743360)
Conditions: isolated mitochondria, Ca retention capacity

Compound | CRC/CRC0 ratio at 12.5 uM (higher = more inhibition)
COc1ccc(Cl)c(C(=O)Nc2ccc(CCN3CCOCC3)cc2)c1 | > 1
COc1ccc(Cl)cc1C(=O)Nc1ccc(N2CCOCC2)cc1 | > 1
COc1ccc(Cl)cc1S(=O)(=O)Nc1ccc(CN2CCN(C)CC2)cc1 | 1.03
CCCc1cc(C(=O)Nc2c(F)cc(F)cc2Br)no1 | 1.13 (active)
O=C(Nc1ccc(CN2CCCCC2)cc1)c1cc(OCc2ccccc2)ccc1Cl | 2.26 (active)
O=C(Nc1ccc(CN2CCCCC2)cc1)c1ccc(Cl)c(OCc2ccccc2)c1 | 21.3 (active)
CN1CCN(c2ccc(NC(=O)c3ccc(OCc4ccccc4)cc3)cc2)CC1 | 1.08
CC(C)c1cc(C(=O)Nc2ccc(F)cc2F)no1 | 1.09
COc1ccc(Cl)cc1C(=O)Nc1ccc(CN2CCN(C(=O)OC(C)(C)C)CC2)cc1 | 1.33 (active)
COc1ccc(NC(=O)c2cc(Cl)cc(Cl)c2OC)cc1 | > 1
CN1CCN(c2ccc(NC(=O)c3cccc(OCc4ccccc4)c3)cc2)CC1 | 1.52 (active)
O=S(=O)(Nc1ccc(CCN2CCCCC2)cc1)c1ccc(F)c(Cl)c1 | 1.07
O=C(Nc1ccc(CN2CCCCC2)cc1)c1cc(Cl)cc(OCc2ccccc2)c1 | 22.7 (active)
COc1ccc(Cl)cc1S(=O)(=O)Nc1ccc(CN2CCCCC2)cc1 | 1.05
COc1ccc(Cl)cc1C(=O)Nc1ccc(N2CCCCC2)cc1 | 1.05
CN1CCN(CCc2ccc(NS(=O)(=O)c3cc(Cl)cc(Cl)c3)cc2)CC1 | 1.09
COc1ccc(Cl)cc1C(=O)Nc1cccc(CN2CCN(C(=O)OC(C)(C)C)CC2)c1 | 1.08

Compound | CRC/CRC0 ratio at 12.5 uM (higher = more inhibition)
COc1ccc(NC(=O)c2cc(-c3cccc(O)c3)on2)cc1Cl | 3.26 (active)
CCc1ccccc1NC(=O)c1cc(-c2ccccc2)on1 | > 1
COc1ccc(Cl)c(C(=O)Nc2ccc(CN3CCOCC3)cc2)c1 | 1.03
CC(C)C1CCN(CCCC(=O)c2ccc(Br)cc2)CC1 | 1.16 (active)
COc1ccc(Cl)cc1C(=O)Nc1ccc(CCN2CCNCC2)cc1 | 1.31 (active)
CN1CCN(c2ccccc2NC(=O)c2ccc(OCc3ccccc3)cc2)CC1 | 1.24 (active)
COc1ccccc1C(=O)Nc1ccc(CN2CCCCC2)cc1 | 1.05
COc1ccc(C(=O)CCN2CCCC(C)C2)cc1 (stereo not drawn) | 1.07
O=C(Nc1cccc(F)c1)c1cc(-c2cccc(O)c2)on1 | 2.24 (active)
COc1ccc(Cl)cc1S(=O)(=O)Nc1ccc(CCN2CCN(C)CC2)cc1 | 1.03
O=C(Nc1cccc(Cl)c1Cl)c1cc(-c2cccc(O)c2)on1 | 4 (active)
CN1CCN(c2ccc(NS(=O)(=O)c3cccc(Cl)c3)cc2)CC1 | 1.05
COc1ccc(Cl)cc1C(=O)Nc1cccc(CN2CCNCC2)c1 | 1.52 (active)
CN1CCN(c2ccc(NS(=O)(=O)c3cc(Cl)cc(Cl)c3)cc2)CC1 | 1.11 (active)
O=S(=O)(Nc1ccc(CN2CCCCC2)cc1)c1cc(Cl)cc(Cl)c1 | 1.07
COc1ccc(Cl)cc1C(=O)Nc1ccc(CCN2CCN(C)CC2)cc1 | 1.37 (active)
